Assay outcomes deposited in PubChem BioAssay by National Center for Advancing Translational Sciences (NCATS).
Only some compounds are listed: those with a hit (about 8.3% of all), similar ones and a draw of the others.
HCMV antiviral: blocks human cytomegalovirus replication. HFF cells, HCMV-luciferase reporter, 72 h; stronger effect = lower value. activity change, negative = inhibition, % at 57.5 µM. actives 4.5% (n = 410,000). AID 1259415; in the data active means activity change below about -60%; inconclusive means no clear call, values can overlap the other calls; inactive means above about -39%
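After 16 h attachment at 37C, HFF cells received test compound and HCMV-luciferase (1 PFU/cell); reporter luminescence read 72 h later, data normalized against buffer-only and known inhibitor Salinomycin.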
LASV entry inh: blocks Lassa virus binding to or entry into cells; Potency, µM (titrated, usually from 37.9 µM), inactives show top-dose activity change, negative = inhibition, most hits filed as inhibitors; AID 540256; actives 1.2% (n = 300,000); Lassa virus pseudotype entry inhibition, cell reporter; calls by dose curve; tested in HEK293 cells; further: potency means the concentration at half of the fitted maximal effect; nearly all actives have a fitted effect of over 50% in size
FMDV antiviral: foot and mouth disease virus antiviral activity. FMDV antiviral cell-based qHTS. Potency, µM (titrated, usually from 57.9 µM), without a hit: top-dose activity change, negative = inhibition, hits mostly inhibitors. actives 1.2% (n = 410,000). AID 1159524; calls by dose curve; tested in HEK293T cells; further: read-out not given here; potency means the concentration at half of the fitted maximal effect; nearly all actives have a fitted effect of over 45% in size
HCV inh: HCV inhibition | Huh7.5.1 HCVcc-Cre infection, luciferase reporter, 44 h | Potency, µM (doses to about 41.8 µM), inactives show at the highest dose activity change, negative = inhibition, actives largely listed as inhibitors | actives 3.4% (n = 340,000) | AID 651820; further: potency means the concentration at half of the fitted maximal effect
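Seed cells (1,000/well) for 4 h; treat with compound and infect with HCVcc-Cre, moi about 0.5. Incubate 44 h, then detect luciferase activity.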
MARV entry inh: Marburg virus entry inhibition; Marburg virus pseudotyped entry inhibition, cell reporter; Potency, µM (series often up to 37.8 µM), without a hit: top-dose activity change, negative = inhibition, hits mostly inhibitors; actives 1.8% (n = 300,000); AID 540276; calls by dose curve; tested in HEK293 cells; further: potency means the concentration at half of the fitted maximal effect
FBPA Giardia inh: inhibitors of Giardia lamblia fructose-1,6-bisphosphate aldolase. Potency, µM (series often up to 59.6 µM), for inactives: at the top dose activity, negative = inhibition, hits mostly inhibitors. purified Giardia FBPA. A8B2U2. actives 0.71% (n = 290,000); further: potency means the concentration at half of the fitted maximal effect; nearly all actives have a fitted effect of over 55% in size
Target sequence (A8B2U2 whole entry, looked up): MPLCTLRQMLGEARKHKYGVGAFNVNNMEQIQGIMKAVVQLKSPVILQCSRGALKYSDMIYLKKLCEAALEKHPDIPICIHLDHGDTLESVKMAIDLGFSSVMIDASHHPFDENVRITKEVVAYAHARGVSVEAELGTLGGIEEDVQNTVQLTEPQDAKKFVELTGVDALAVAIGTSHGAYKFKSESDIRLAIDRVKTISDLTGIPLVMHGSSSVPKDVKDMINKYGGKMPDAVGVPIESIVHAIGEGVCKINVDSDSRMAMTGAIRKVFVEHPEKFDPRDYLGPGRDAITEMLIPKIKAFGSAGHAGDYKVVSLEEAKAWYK
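40 nM FBPA preincubated 10 min at RT with compound (up to 57.5 uM final), then substrate plus GAPDH/TPI/NAD/arsenate coupling and diaphorase/resazurin added. Fluorescence read after 20 min at RT, 525/598 nm.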
* = called active by the depositor; [ ] = dose if it differs, or a comment. Unless noted, the call rests on the fitted dose curve; in most records, active means well fitted curve in the direction sought with a large enough effect; inconclusive means small, poorly fitted or top-dose-only effect, or another doubt; inactive means no such curve, though single readings can be large; an effect the other way counts as inactive or inconclusive. On the % scale 0 is the no-effect control and ±100 the full control effect.

For COC(=O)C1=C(c2ccc(OC(F)(F)F)cc2)C[C@@H]2CC[C@H]1N2C(=O)N1CCC(C)CC1 the results were HCMV antiviral -64.1*, FMDV antiviral inconclusive and HCV inh inconclusive.
O=c1c2ccccc2nnn1CSc1nnc(COc2ccc(Cl)cc2)n1Cc1ccco1 was read as HCMV antiviral -60.0*, LASV entry inh -21.1%, FMDV antiviral 0.2%, HCV inh inconclusive and MARV entry inh -0.7%.
For CC1(C)CC(=O)/C(=C\c2cccc([N+](=O)[O-])c2)C(C)(C)N1 the results were HCMV antiviral -85.9*, LASV entry inh inconclusive, FMDV antiviral inconclusive, HCV inh 10.2%, MARV entry inh inconclusive and FBPA Giardia inh 5.0%.
`O=C(Nc1ccc2snnc2c1)Nc1cccc2ccccc12` gave HCMV antiviral -88.5*, LASV entry inh inconclusive, FMDV antiviral 20.6%, HCV inh 10µM*, MARV entry inh inconclusive and FBPA Giardia inh -8.7%.
`COc1ccc(CN2CCCC(n3cc(C(=O)NC4CCCC4)nn3)C2)c(O)c1` (stereo not drawn) gave FMDV antiviral -20.1%.
Screening C/C(=N\NC(=S)NC(C)C)c1ccccc1OC(F)F returned HCMV antiviral -113.5*, LASV entry inh inconclusive, FMDV antiviral -11.2%, HCV inh 14.1µM*, MARV entry inh -7.5%[46.1 µM] and FBPA Giardia inh -7.6%.
C[C@@H]1C[C@H]2[C@H]3C[C@@H](F)C4=CC(=O)C=C[C@]4(C)[C@@]3(Cl)[C@@H](O)C[C@@]2(C)[C@@H]1C(=O)COC(=O)C(C)(C)C was read as FBPA Giardia inh -4.7%[21.7 µM].
For Cc1[nH]n(-c2ccccc2)c(=O)c1C(=O)c1cccc(F)c1 the results were HCMV antiviral -36.1, LASV entry inh inconclusive, FMDV antiviral -12.9%, HCV inh inconclusive, MARV entry inh 10.3µM* and FBPA Giardia inh 2.0%.
`Clc1ccc(CN2C3=NCCCN3c3ccccc32)cc1` gave HCMV antiviral -1.0, LASV entry inh -26.3%, FMDV antiviral -25.6%, HCV inh inconclusive, MARV entry inh inconclusive and FBPA Giardia inh -2.7%.
`CCCC1=Nc2cc(C(=O)NCCc3ccccc3)ccc2Sc2ccc(C)cc21` gave HCMV antiviral -67.2*, LASV entry inh -11.1%[46.1 µM], FMDV antiviral -2.1% and MARV entry inh inconclusive.
`CCOCCCNC(=O)c1cc(Sc2cccc(Cl)c2)nc2ccccc12` gave HCMV antiviral inconclusive, LASV entry inh -16.2%[46.1 µM] and FMDV antiviral -9.7%.
For CCOc1ccc(C2c3c(oc4ccc(C)cc4c3=O)C(=O)N2c2nc(C)c(C)s2)cc1OC (stereo not drawn) the results were HCMV antiviral 8.6, LASV entry inh inconclusive, FMDV antiviral -15.7% and MARV entry inh -18.1%[46.1 µM].
Screening Cc1ccc(C(O)(c2ccc(C)c(C)c2)C2CN3CCC2CC3)cc1C (stereo not drawn) returned HCMV antiviral -97.3*, FMDV antiviral inconclusive, HCV inh inconclusive and FBPA Giardia inh -8.5%.
`O=C(Nc1ccc(Br)cc1)c1ccccc1Br` gave HCMV antiviral 36.3, FMDV antiviral 40.1%, HCV inh -16.6% and FBPA Giardia inh -1.6%.
For CCOC(=O)c1c(C)n(CCO)c2ccc(O)cc12 the results were HCMV antiviral 36.9, LASV entry inh -5.5%, FMDV antiviral -14.0%, HCV inh -4.3%, MARV entry inh inconclusive and FBPA Giardia inh -17.9%.
Screening NC(=S)N/N=C/c1c[nH]c2ccc(OCc3ccccc3)cc12 returned FMDV antiviral inconclusive, HCV inh 12.6µM* and FBPA Giardia inh 14.3%.
Screening Nc1cc(S(=O)(=O)Nc2ccc(Cl)cc2)ccc1N1CCOCC1 returned HCMV antiviral -72.0*, LASV entry inh inconclusive, FMDV antiviral -8.9%, HCV inh inconclusive, MARV entry inh inconclusive and FBPA Giardia inh -7.9%.
CCOC(=O)c1c(-c2ccccc2)oc2ccc(OCC)cc12 was read as HCMV antiviral -8.8, LASV entry inh -7.5%, FMDV antiviral -16.7%, HCV inh inconclusive, MARV entry inh -25.2%[46.1 µM] and FBPA Giardia inh 0.2%.
`CC1(C)CC2CC(C)(CN2S(=O)(=O)c2ccc(C(=O)Nc3ccc(S(=O)(=O)N4CCOCC4)cc3)cc2)C1` (stereo not drawn) gave HCMV antiviral -90.5*, LASV entry inh 3.55µM*, FMDV antiviral -16.5%, HCV inh inconclusive, MARV entry inh 2.82µM* and FBPA Giardia inh -0.5%.
COc1ccc(OCc2nc3ccccc3[nH]2)cc1 was read as HCMV antiviral 61.9, LASV entry inh inconclusive, HCV inh inconclusive, MARV entry inh inconclusive and FBPA Giardia inh -1.6%.
O=[N+]([O-])c1ccc(/C=N/Nc2nc(N3CCOCC3)nc(N3CCOCC3)n2)cc1 was read as FBPA Giardia inh 7.2%.
Cc1cccc(C)c1Nc1sc(C(=O)c2ccccc2)c(N)c1S(=O)(=O)c1ccccc1 was read as HCMV antiviral -61.6*, LASV entry inh inconclusive and FMDV antiviral -18.5%.
O=C(C1CCC1)N(CCc1ccccc1)Cc1nc2ccccc2c(=O)[nH]1 was read as HCMV antiviral 14.2, LASV entry inh inconclusive, FMDV antiviral -26.2%, HCV inh 11.8%, MARV entry inh 0.8%[46.1 µM] and FBPA Giardia inh 0.0%.
For CCC(CC)C(=O)OCc1cc(=O)n2nc(C3CC3)sc2n1 the results were HCMV antiviral -8.0, LASV entry inh 12.7%[46.1 µM] and FMDV antiviral 46.5%.
`COc1ccc(C(=O)/C=C/c2ccc(OC(=O)c3cc(OC)c(OC)c(OC)c3)cc2)cc1` gave HCMV antiviral 27.8, LASV entry inh inconclusive, FMDV antiviral inconclusive, HCV inh inconclusive, MARV entry inh inconclusive and FBPA Giardia inh 3.8%.
`Cc1cc(OCC(=O)Nc2nc3c(s2)CCCC3)cc(C)c1Cl` gave HCMV antiviral -12.2, LASV entry inh 1.8%[46.1 µM], FMDV antiviral -10.2% and MARV entry inh 17.3%[46.1 µM].
For CC(C)C(=O)N=c1sc2cc(F)cc(F)c2n1C the results were HCMV antiviral inconclusive, FMDV antiviral 12.1%, HCV inh 6.6% and FBPA Giardia inh 4.5%.
CCC(=O)c1ccc(OCC(O)CN(CCc2ccccc2)Cc2ccccc2)cc1 (stereo not drawn) was read as HCMV antiviral -38.9, LASV entry inh 16.4µM*, HCV inh inconclusive and MARV entry inh inconclusive.
For Cc1ccc(NC(=O)CN2C(=O)CSc3ccc(S(=O)(=O)N4CCCC4)cc32)c(C)c1 the results were HCMV antiviral 7.5, LASV entry inh 2.4%[46.1 µM] and FMDV antiviral 15.8%.
For CCn1cc(C(=O)NCc2ccccc2OC)c(=O)c2cc(S(=O)(=O)N3CCCCC3)ccc21 the results were HCMV antiviral -76.7*, LASV entry inh -35.5%[46.1 µM], FMDV antiviral -25.5% and MARV entry inh inconclusive.
`CCN1CCCc2cc(CN(CCN3CCOCC3)C(=S)Nc3cccc(C)c3)ccc21` gave HCMV antiviral -65.1*, LASV entry inh inconclusive, FMDV antiviral -6.9%, HCV inh -38.3%, MARV entry inh inconclusive and FBPA Giardia inh -11.6%.
Screening COc1cccc(CNC(=O)C(NS(=O)(=O)c2ccc3c(c2)oc(=O)n3C)C(C)C)c1 (stereo not drawn) returned HCMV antiviral 0.4, LASV entry inh 8.7%[46.1 µM], FMDV antiviral 3.6% and MARV entry inh 0.5%[46.1 µM].
`C/C(Cl)=C\Cn1c(N2CCCC2)nc2c1c(=O)[nH]c(=O)n2C` gave HCMV antiviral -88.5*, LASV entry inh 4.8%, FMDV antiviral -12.7%, HCV inh -7.4%, MARV entry inh -22.8% and FBPA Giardia inh 0.2%.
Cc1ccc(N(CCC(=O)O)S(=O)(=O)c2ccc(C)cc2)cc1 was read as HCMV antiviral -7.0, LASV entry inh -10.7%, FMDV antiviral 0.0%, HCV inh 1.9%, MARV entry inh inconclusive and FBPA Giardia inh 18.5%.
